The nature of assay [1]: Quantitative High-Throughput drug screen in 47 multiple myeloma cell lines against the NCATS MIPE library collection: FR4_PLB cell viability assay (AID 1918924; note: nearly all actives have a fitted effect of over 35% in size). In short, it runs like this:
(§1)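 Myeloma cells (500 per well) were exposed to MIPE 4.0 compounds by pin transfer and incubated 48 hours at 37C, 5% CO2. Viability was read as ATP by CellTiter-Glo luminescence, normalised to DMSO (100%) and media-only (0%) wells.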

A short description of assay [2]: Quantitative High-Throughput drug screen in 47 multiple myeloma cell lines against the NCATS MIPE library collection: Delta47_JCRB cell viability assay (AID 1918925; note: nearly all actives have a fitted effect of over 45% in size). In short, it runs like this:
as §1

The nature of assay [3]: Quantitative High-Throughput drug screen in 47 multiple myeloma cell lines against the NCATS MIPE library collection: EJM_DSMZ cell viability assay (AID 1918926; note: nearly all actives have a fitted effect of over 30% in size). In short, it runs like this: as §1
Assay [4] in a line: Quantitative High-Throughput drug screen in 47 multiple myeloma cell lines against the NCATS MIPE library collection: AMO1_DSMZ cell viability assay (AID 1918927; note: nearly all actives have a fitted effect of over 30% in size). In short, it runs like this: as §1
A short description of assay [5]: Quantitative High-Throughput drug screen in 47 multiple myeloma cell lines against the NCATS MIPE library collection: ARP1_JJKsccF8 cell viability assay (AID 1918928; note: nearly all actives have a fitted effect of over 40% in size). In short, it runs like this: (§2)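 CellTiter-Glo luminescence after 48 h exposure gives viability, scaled between DMSO-only (100%) and media-only (0%) controls. Library compounds are pinned onto 500 myeloma cells per well, incubated at 37C with 5% CO2.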

The nature of assay [6]: Quantitative High-Throughput drug screen in 47 multiple myeloma cell lines against the NCATS MIPE library collection: Karpas620_DSMZ cell viability assay (AID 1918959). Note: nearly all actives have a fitted effect of over 30% in size. In short, it runs like this:
as §1

Assay [7] in a line: Quantitative High-Throughput drug screen in 47 multiple myeloma cell lines against the NCATS MIPE library collection: KMM1_JCRB cell viability assay (AID 1918960).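 For viability (% of DMSO): 100% = DMSO-treated cells and 0% = medium-only wells.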 Note: nearly all actives have a fitted effect of over 30% in size. In short, it runs like this: as §2
The nature of assay [8]: Quantitative High-Throughput drug screen in 47 multiple myeloma cell lines against the NCATS MIPE library collection: Karpas417_ECACC cell viability assay (AID 1918961). As to conditions: Karpas417 myeloma viability, CellTiter-Glo ATP luminescence, 48 h; viability (% of DMSO): at 45.8 µM (top of the series). In short, it runs like this:
(§3)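 CellTiter-Glo ATP luminescence gave viability after 48 h compound treatment at 37C of 500 multiple myeloma cells per well. Normalisation used DMSO-only wells as 100% and media-only wells as 0% viability; primary qHTS of approved and investigational drugs.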
(In general: ATP-based viability assays read luminescence as a measure of living cells.)

Assay [9] is described as follows: Quantitative High-Throughput drug screen in 47 multiple myeloma cell lines against the NCATS MIPE library collection: JIM3_ECACC cell viability assay (AID 1918963; note: nearly all actives have a fitted effect of over 35% in size). In short, it runs like this: as §1
The nature of assay [10]: Quantitative High-Throughput drug screen in 47 multiple myeloma cell lines against the NCATS MIPE library collection: H1112_PLB cell viability assay (AID 1918967; note: nearly all actives have a fitted effect of over 30% in size). In short, it runs like this:
as §1

Assay [11] in a line: Quantitative High-Throughput drug screen in 47 multiple myeloma cell lines against the NCATS MIPE library collection: KMS27_JCRB cell viability assay (AID 1918970). Note: nearly all actives have a fitted effect of over 30% in size. In short, it runs like this:
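ATP-based viability (CellTiter-Glo luminescence) is measured in cells treated 48 h with approved and investigational drugs at 37 °C. Controls are DMSO-only wells for full viability and media-only wells for none.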

Assay [12] can be described thus: Quantitative High-Throughput drug screen in 47 multiple myeloma cell lines against the NCATS MIPE library collection: KMS12BM_JCRB cell viability assay (AID 1918971). Note: nearly all actives have a fitted effect of over 35% in size. In short, it runs like this:
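Luminescent ATP measurement with CellTiter-Glo gives viability, scaled between DMSO-only wells (100%) and media-only wells (0%). Cells, 500 per well, faced library compounds for 48 hours at 37C.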

Assay [13] in a line: Quantitative High-Throughput drug screen in 47 multiple myeloma cell lines against the NCATS MIPE library collection: ARD_JJKsccE7 cell viability assay (AID 1918929). In short, it runs like this:
as §1

Assay [14] can be described thus: Quantitative High-Throughput drug screen in 47 multiple myeloma cell lines against the NCATS MIPE library collection: KHM11_PLB cell viability assay (AID 1918962). Note: nearly all actives have a fitted effect of over 35% in size. In short, it runs like this: as §1
Assay [15] is described as follows: Quantitative High-Throughput drug screen in 47 multiple myeloma cell lines against the NCATS MIPE library collection: JIM1_ECACC cell viability assay (AID 1918964). In short, it runs like this: as §1
The nature of assay [16]: Quantitative High-Throughput drug screen in 47 multiple myeloma cell lines against the NCATS MIPE library collection: INA6_PLB cell viability assay (AID 1918965; note: nearly all actives have a fitted effect of over 55% in size). In short, it runs like this:
as §3

A short description of assay [17]: Quantitative High-Throughput drug screen in 47 multiple myeloma cell lines against the NCATS MIPE library collection: Karpas25_ECACC cell viability assay (AID 1918968; note: nearly all actives have a fitted effect of over 35% in size). In short, it runs like this: as §1
A short description of assay [18]: Quantitative High-Throughput drug screen in 47 multiple myeloma cell lines against the NCATS MIPE library collection: JJN3_DSMZ cell viability assay (AID 1918966; note: nearly all actives have a fitted effect of over 50% in size). In short, it runs like this:
as §1

Results filed as inconclusive are left out. Calls of active or inactive are those of the source. Calls come from the whole dose curve; as a rule, active = well fitted curve in the direction sought with a large enough effect; inconclusive = small, poorly fitted or top-dose-only effect, or another doubt; inactive = no such curve, though single readings can be large; an effect the other way counts as inactive or inconclusive.
Potency is the fitted concentration of half-maximal effect.

For the compound `O=[N+]([O-])c1ncc[nH]1`, the Potency entry in assay [1], in assay [2], in assay [3], in assay [4], in assay [5] and in assay [6] was “inactive” throughout. Further, the Potency entry in assay [7], in [8], in assay [9], in assay [10] and in [11] was “inactive” throughout. For the same compound, the Potency in assay [12] is 16600 nM (active).
In the case of `Oc1ccc2c3c1O[C@H]1c4[nH]c5c(c4C[C@@]4(O)[C@@H](C2)N(CC2CC2)CC[C@]314)C[C@@]1(O)[C@H]2Cc3ccc(O)c4c3[C@@]1(CCN2CC1CC1)[C@H]5O4`, the Potency result in assay [1], in assay [2], in assay [3], in assay [4], in assay [5] and in assay [13] was “inactive” each time. In addition, the Potency result in assay [6], in assay [14], in assay [9], in assay [15], in assay [16] and in [10] was “inactive” in each case. Further, the Potency entry in [11] is “inactive”.
Take `CC[C@@H]1[C@@H](C)O[C@@](O)([C@@H](C)[C@H](O)[C@H](C)[C@H]2OC(=O)C=CC=C[C@@H](C)[C@@H]([C@@H](C)[C@@H](O)[C@H](C)[C@@]3(O)C[C@H](O[C@H]4C[C@H](O)[C@H](O)[C@H](C)O4)[C@H](CC)[C@@H](C)O3)OC(=O)C=CC=C[C@@H]2C)C[C@H]1O[C@H]1C[C@H](O)[C@H](O)[C@H](C)O1`: the Potency in assay [1] was 526 nM (active); in assay [2], 743 nM (active); in [3], 833 nM (active); in assay [4] it was 332 nM (active); in [5], 372 nM (active); in assay [13], 372 nM (active). Further, the Potency in assay [6] is 372 nM (active); in [7], 469 nM (active); in assay [14], 1050 nM (active); in [9] it was 935 nM (active); in [15], 264 nM (active); in [16], 1050 nM (active). Besides, the figures for the Potency in [10], in [17] and in assay [11] were 1050 nM (active), 743 nM (active) and 264 nM (active), respectively.
Regarding `CC(=Cc1csc(C)n1)[C@@H]1C[C@H]2O[C@@H]2CCC[C@H](C)[C@@H](O)[C@@H](C)C(=O)C(C)(C)[C@@H](O)CC(=O)O1`, the Potency entry in assay [1], in [2], in assay [3], in [5], in assay [9] and in [16] was “inactive” throughout. Besides, the Potency entry in assay [10] and in assay [17] was “inactive” in each case. Besides, the Potency in assay [4], in assay [13], in assay [7] and in [15] was 1 nM (active) throughout.
For the compound `CC(=O)OCC1=C(C(=O)O)N2C(=O)[C@@H](N)[C@@H]2SC1`, the Potency entry in assay [1], in assay [2], in [3], in assay [5], in assay [14] and in assay [9] was “inactive” throughout. Also, in assay [10], the Potency entry is “inactive”. In addition, the Potency in [4] is 23500 nM (active); in assay [6], 10500 nM (active); in assay [11], 7430 nM (active).
Consider `CC(C)(C)c1cc(C=C(C#N)C#N)cc(Br)c1O`, for which the Potency in assay [1] was 26400 nM (active); in assay [2], 16600 nM (active); in assay [3], 23500 nM (active); in assay [4], 26400 nM (active); in assay [5], 26400 nM (active); in assay [7], 18700 nM (active). Also, the Potency is 14800 nM (active) in [14]; 16600 nM (active) in assay [9]; 4180 nM (active) in [16]; 23500 nM (active) in [18]; 16600 nM (active) in assay [10]; 3720 nM (active) in [17]. Also, in assay [12], the Potency was 16600 nM (active).
For the compound `CCN1C[C@]2(OC(=O)c3ccccc3NC(C)=O)CC[C@H](OC)[C@@]34[C@H]5CC6[C@@H](OC)C[C@](O)(C(C[C@@H]23)[C@@H]14)[C@@]5(O)[C@@H]6OC`, the Potency result in assay [1], in assay [2], in assay [3], in assay [4], in assay [5] and in [6] was “inactive” in each case. Further, the Potency result in [7], in assay [9], in [16] and in assay [10] was “inactive” in each case.
As to `c1ccc2c(CN3CCNCC3)cccc2c1`, the Potency entry in [1], in [2], in assay [3], in [4], in assay [5] and in [13] was “inactive” each time. The Potency entry in [6], in assay [7], in assay [14], in assay [9], in [15] and in [16] was “inactive” in each case. In addition, the Potency entry in assay [10], in [17] and in assay [11] was “inactive” throughout.
Take `CC1=NN=C(c2ccc(N)cc2)c2cc3c(cc2C1)OCO3`: the Potency result in assay [1], in [2], in assay [3], in [5], in assay [9] and in [16] was “inactive” each time. The Potency entry in assay [10] and in assay [17] was “inactive” throughout. Moreover, the Potency in assay [6] and in assay [8] was 20900 nM (active) each time.
For the compound `NC1CC1c1ccccc1` (stereo not given), the Potency result in assay [1], in assay [2], in assay [3], in assay [4], in assay [5] and in assay [13] was “inactive” throughout. In addition, the Potency result in assay [6], in assay [7], in assay [14], in [9], in assay [16] and in [10] was “inactive” throughout. The Potency entry in assay [17] and in [11] was “inactive” throughout.
`CSCC[C@@H](NC(=O)[C@@H](Cc1ccccc1)NC(=O)CNC(=O)CNC(=O)[C@@H](N)Cc1ccc(O)cc1)C(=O)O`: the Potency entry in assay [1], in [2], in assay [3], in assay [4], in assay [5] and in [13] was “inactive” throughout. Further, the Potency result in [7], in assay [14], in assay [9], in assay [16], in [10] and in [17] was “inactive” each time. Further, the Potency entry in assay [11] is “inactive”. Besides, in assay [8], the viability (% of DMSO) is 132% (active).
As for `C1=C2CCCN[C@H]2[C@@H]2C[C@H]1[C@@H]1CCCCN1C2`, the Potency entry in assay [1], in assay [2], in assay [3], in [4], in assay [5] and in [6] was “inactive” throughout. Besides, the Potency result in assay [7], in assay [8], in assay [14], in assay [9], in assay [10] and in [11] was “inactive” throughout.
As for `COC1=CC(C)=C[C@@H](C)[C@@H](O)[C@@H](C)CC(C)=CC=C[C@H](OC)[C@H]([C@@H](C)[C@@H](O)[C@H](C)[C@@]2(O)C[C@@H](O)[C@H](C)[C@@H](C(C)C)O2)OC1=O`, the Potency was 4.2 nM (active) in [1]; 18.7 nM (active) in assay [2]; 18700 nM (active) in assay [3]; 1 nM (active) in assay [4]; 14800 nM (active) in assay [6]; 9.3 nM (active) in assay [7]. The Potency in [14] is 1 nM (active); in [9] it was 5.3 nM (active); in assay [15] it was 1 nM (active); in assay [10], 1660 nM (active).

The record behind these values is PubChem BioAssay (NCATS).
